Some test systems named below: SR leukemia; RPMI-8226 leukemia; OVCAR-8 ovarian; OVCAR-5 ovarian; OVCAR-4 ovarian; IGROV1 ovarian; OVCAR-3 ovarian; HS 578T breast; NCI/ADR-RES ovarian; T-47D breast; BT-549 breast; MDA-MB-435 melanoma; SW-620 colon; MCF7 breast; HCT-116 colon; HCC-2998 colon; KM12 colon; SK-OV-3 ovarian.
Holding throughout (assay): NCI-60 one-dose screen, 48 h (100 = growth as untreated, 0 = no growth, -100 = all killed)
What all share (settings): 10 µM unless noted

Among the data in PubChem BioAssay (NCI) are growth values, retold here.

Each structure is given as a SMILES string. About 83,000 compounds went through this panel and 20% of them were active in at least one assay; those are over-represented in the sample as a whole.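 Testing used 96-well plates and a 48-hour single-concentration exposure. Example: -40 means 40% of the starting cells died.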 Unmarked numbers belong to inactive results. Activity calls are given as the source filed them. Rule for the calls: active = growth percent below 10; inactive = the rest.

As to `COc1cnc2c(c1)C(=O)c1c-2n(CCCN2CCNCC2)c(=O)c2cc([N+](=O)[O-])ccc12`, the growth was -21.7% (active) in the assay with SR leukemia; -37.1% (active) in the assay on RPMI-8226 leukemia; -52.8% (active) with OVCAR-8 ovarian; -77.9% (active) with OVCAR-5 ovarian; -77.1% (active) in the assay with OVCAR-4 ovarian; -58.3% (active) in the assay on IGROV1 ovarian. The growth with OVCAR-3 ovarian was -83.1% (active); in the assay with HS 578T breast, 70.7%; in the assay on NCI/ADR-RES ovarian, -44.3% (active); in the assay with T-47D breast it was -52.2% (active); with BT-549 breast it was 21.7%; with MDA-MB-435 melanoma, -92% (active). Also, the growth is -70% (active) in the assay on SW-620 colon; -63.5% (active) in the assay on MCF7 breast; -93.6% (active) in the assay on HCT-116 colon; 36.2% in the assay with HCC-2998 colon; -75.5% (active) in the assay on KM12 colon.
On to `Cc1ccc2c(c1)C(=O)/C(=C/c1ccc(OCC(=O)c3ccccc3)cc1)O2`, for which the growth in the assay with SR leukemia was 107%; with RPMI-8226 leukemia, 216%; in the assay on OVCAR-8 ovarian, 106%; with OVCAR-5 ovarian, 107%; in the assay on OVCAR-4 ovarian, 83.9%; in the assay on IGROV1 ovarian it was 75.9%. Besides, the growth in the assay with OVCAR-3 ovarian is 106%; in the assay with HS 578T breast, 105%; with NCI/ADR-RES ovarian, 88.1%; in the assay with T-47D breast, 77.8%; in the assay with BT-549 breast, 112%; with MDA-MB-435 melanoma, 106%. For the same compound, the growth with SW-620 colon was 108%; in the assay on MCF7 breast it was 88.7%; in the assay on HCT-116 colon, 93.4%; in the assay on HCC-2998 colon it was 125%; with KM12 colon it was 101%.
For `Nc1c(C(=O)Nc2cccc3c2OCCO3)sc2nc3c(cc12)C(=O)CCC3`, the growth was 36.3% in the assay on SR leukemia; 33.7% with RPMI-8226 leukemia; 51.8% with OVCAR-8 ovarian; 36.1% in the assay on OVCAR-5 ovarian; 71% in the assay on OVCAR-4 ovarian; 48% with IGROV1 ovarian. Moreover, the growth in the assay on OVCAR-3 ovarian was 16.2%; in the assay with HS 578T breast it was 29.5%; with NCI/ADR-RES ovarian, 14.1%; in the assay with T-47D breast it was 36.5%; in the assay with BT-549 breast it was 62.7%; in the assay on MDA-MB-435 melanoma, -60.4% (active). In addition, the growth is 25.2% in the assay on SW-620 colon; 18.6% in the assay on MCF7 breast; 33.8% in the assay on HCT-116 colon; 46.6% in the assay with HCC-2998 colon; 23.4% in the assay on KM12 colon.
As to `CCCCNc1ccc2c3c1cccc3c(=O)n1c3ccccc3nc21`, the growth was 15.6% with SR leukemia; 80.5% with RPMI-8226 leukemia; 106% in the assay on OVCAR-8 ovarian; 110% in the assay on OVCAR-5 ovarian; 96.4% in the assay on SK-OV-3 ovarian; 41.8% in the assay on IGROV1 ovarian. Also, the growth in the assay with OVCAR-3 ovarian is 95.3%; in the assay with HS 578T breast, 93.1%; with NCI/ADR-RES ovarian, 91.3%; with T-47D breast it was 35.7%; with BT-549 breast, 98.2%; in the assay with MDA-MB-435 melanoma it was 111%. In addition, the growth was 86.4% with SW-620 colon; 10.3% with MCF7 breast; 86.7% in the assay on HCT-116 colon; 74% in the assay with HCC-2998 colon; 77.7% with KM12 colon.
In the case of `COc1ccc(C2c3ccc4ccccc4c3Oc3ncnc(N)c32)cc1` (stereo not given), the growth was 46% in the assay with SR leukemia; 86% in the assay with RPMI-8226 leukemia; 92.8% in the assay on OVCAR-8 ovarian; 97.9% with OVCAR-5 ovarian; 62.1% in the assay with SK-OV-3 ovarian; 64.3% in the assay on IGROV1 ovarian. In addition, the growth with OVCAR-3 ovarian was 88%; in the assay on HS 578T breast it was 82.2%; in the assay on NCI/ADR-RES ovarian it was 74.7%; in the assay on T-47D breast, 60.1%; in the assay on BT-549 breast, 88.3%; in the assay with MDA-MB-435 melanoma it was 8.46% (active). Further, the growth was 76.8% with SW-620 colon; 68.1% in the assay with MCF7 breast; 92.9% in the assay with HCT-116 colon; 104% in the assay on HCC-2998 colon; 72.4% in the assay with KM12 colon.
As for `O=C1C[C@H](N2C(=O)c3ccccc3S2(=O)=O)C2CO[C@@H]1O2`, the growth was 10.3% in the assay on SR leukemia; 91.1% in the assay on RPMI-8226 leukemia; 93.7% with OVCAR-8 ovarian; 97.5% in the assay on OVCAR-5 ovarian; 84.3% in the assay with OVCAR-4 ovarian; 103% in the assay on IGROV1 ovarian. Moreover, the growth in the assay with OVCAR-3 ovarian is 86.9%; in the assay on HS 578T breast it was 102%; in the assay with NCI/ADR-RES ovarian, 98.3%; with T-47D breast, 54.1%; in the assay with SW-620 colon, 56.1%; in the assay with MCF7 breast, 23.1%. Moreover, the growth is 42.7% with HCT-116 colon, 99.3% in the assay on HCC-2998 colon and 102% in the assay on KM12 colon.
Consider `C=C(C[n+]1ccccc1)[C@@H]1CC[C@]2(C(=O)OC)CC[C@]3(C)[C@H](CC[C@@H]4[C@@]5(C)CC[C@H](O)C(C)(C)[C@@H]5CC[C@]43C)[C@@H]12`, for which the growth with SR leukemia is 108%; in the assay with RPMI-8226 leukemia it was 91.1%; in the assay on OVCAR-8 ovarian, 102%; with OVCAR-5 ovarian, 102%; with SK-OV-3 ovarian, 95%; with IGROV1 ovarian, 98%. For the same compound, the growth is 108% in the assay with OVCAR-3 ovarian; 101% in the assay with HS 578T breast; 103% in the assay on NCI/ADR-RES ovarian; 82.5% in the assay with T-47D breast; 99% in the assay with BT-549 breast; 91.8% in the assay with MDA-MB-435 melanoma. Further, the growth with SW-620 colon was 91.6%; in the assay on MCF7 breast, 97.7%; with HCT-116 colon, 97%; with HCC-2998 colon, 104%; in the assay on KM12 colon, 103%.
With `OCC1C2C=CC(C2)C1CO` (stereo not given), the growth in the assay on SR leukemia was 78.7%; in the assay on RPMI-8226 leukemia, 97%; in the assay with OVCAR-8 ovarian, 98.6%; in the assay on OVCAR-5 ovarian, 101%; in the assay on OVCAR-4 ovarian, 94%; in the assay on IGROV1 ovarian, 101%. The growth with OVCAR-3 ovarian is 107%; in the assay on HS 578T breast, 104%; in the assay on NCI/ADR-RES ovarian it was 104%; in the assay on T-47D breast, 153%; in the assay with BT-549 breast, 98.7%; in the assay with MDA-MB-435 melanoma, 109%. In addition, the growth is 98% in the assay with SW-620 colon; 111% in the assay on MCF7 breast; 96.7% in the assay on HCT-116 colon; 125% in the assay with HCC-2998 colon; 106% with KM12 colon.
`C[C@]12C[C@@H](c3ccoc3)OC(=O)[C@@H]1CC[C@]1(C)[C@@H]2CC[C@@H](O)[C@]1(C)O`: the growth in the assay on SR leukemia was 74.5%; in the assay with RPMI-8226 leukemia, 101%; in the assay on OVCAR-8 ovarian, 104%; in the assay on OVCAR-5 ovarian it was 137%; in the assay with OVCAR-4 ovarian, 128%; in the assay with IGROV1 ovarian, 102%. The growth in the assay on OVCAR-3 ovarian is 112%; in the assay on HS 578T breast, 81.1%; with NCI/ADR-RES ovarian, 104%; with T-47D breast, 82.6%; with BT-549 breast it was 106%; with MDA-MB-435 melanoma, 57.4%. Further, the growth is 63.2% in the assay on SW-620 colon, 90.5% in the assay with HCT-116 colon, 95.8% in the assay on HCC-2998 colon and 102% in the assay on KM12 colon.
